# Active and inactive are the calls of the source.
# Columns and labels:
# [1] = system: PRMT1 (protein arginine N-methyltransferase 1); test: PRMT1 binders on small-molecule microarrays, primary screen, biochemical, small-molecule microarray, 635 nm fluorescence (AID 1088); settings: small-molecule microarray binding, higher = more signal;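 also: binding of Prmt1 protein to compounds spotted on small-molecule microarray slides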
# [2] = yeast growth modulation, basal conditions, primary screen, YJM789 clinical isolate, OD600, 24 h (AID 1089);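 also: growth of clinical yeast isolate S. cerevisiae YJM 789 seeded 1000 cells per well; test concentration not given here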; settings: S. cerevisiae YJM789 growth, higher = more signal, called active from +8 up or from −8 down
# [3] = fission yeast growth modulation, primary screen, strain 972, OD600, 24 h, no modulator (AID 1090);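 also: basal condition with compound alone and no growth modifier present; test concentration not given here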; settings: S. pombe 972 growth, higher = more signal, called active from +8 up or from −8 down
# [4] = S. cerevisiae growth modulation with rapamycin, primary screen, strain BY4716, OD600, 96 h (AID 1091); settings: higher = more signal, called active from +8 up or from −8 down; also: test concentration not given here
# [5] = target: Torsin-1A-interacting protein 2 (Homo sapiens) (UniProt Q8NFQ8); test: LULL1 binders on small-molecule microarray, primary screen, cell lysate, human LULL1 lysate, 635/667 nm fluorescence (AID 1092); settings: hLULL1 lysate binding, 635 nm fluorescence, higher = more signal;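 also: probe is lysate of COS7 cells overexpressing human LULL1; score merges per-feature 667 nm fluorescence with signal-to-noise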
# [6] = E. coli growth modulation, two-sided OD650, primary screen, E. coli filamentation project, strain DRC41, 24 h (AID 1093); settings: OD650, 24 h, higher = more signal, called active from +8 up or from −8 down;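 also: MC1000 strain lacking acrAB efflux and sulA so SOS filamentation is blocked; test concentration not given here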
# [7] = small-molecule microarray binders of probe aLefty2, primary screen, biochemical, biotinylated probe, 635/667 nm fluorescence (AID 1094); settings: higher = more signal;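 also: score merges spot fluorescence near 667 nm with spot signal-to-noise ratio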
# [8] = system: Noggin (protein binding on small-molecule microarray); test: Noggin binders on small-molecule microarray, primary screen, biochemical, 635/667 nm fluorescence (AID 1095); settings: 635 nm fluorescence, higher = more signal;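 also: score merges 667 nm feature fluorescence with signal to noise over triplicate slides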
# [9] = target: Neurogenic locus notch homolog protein 3 (Homo sapiens) (UniProt Q9UM47); test: NOTCH3 binders on small-molecule microarray, primary screen, biochemical, 635/667 nm fluorescence (AID 1096); settings: NOTCH3 binding, 635 nm fluorescence, higher = more signal
# [10] = small-molecule microarray binders of probe aEGFR, primary screen, biochemical, biotinylated probe, 635/667 nm fluorescence (AID 1097); settings: higher = more signal;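 also: probe is a biotinylated anti-EGFR antibody binding compounds printed on slides; score combines fluorescence near 667 nm and signal to noise of each spot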
# [11] = system: Plasmodium falciparum Sir2 (PF13_0152, Sir2A); test: pfSir2 binders on small-molecule microarrays, primary screen, biochemical, small-molecule microarray, 635 nm fluorescence (AID 1098); settings: small-molecule microarray binding, fluorescence 635 nm; higher = more signal;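 also: score merges spot fluorescence intensity with its signal-to-noise ratio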
# [12] = small-molecule microarray binders of probe aDKK1, primary screen, biochemical, biotinylated probe, 635/667 nm fluorescence (AID 1099); settings: higher = more signal;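 also: score merges 667nm spot fluorescence with signal to noise across triplicate slides; reference of the scale not given here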
# [13] = small-molecule microarray binders of probe aCHRDL2, primary screen, biochemical, biotinylated probe, 635/667 nm fluorescence (AID 1100); settings: higher = more signal
# [14] = splicing luciferase reporter signal modulators, primary screen, spliceosome inhibition project, cell-based, HEK293, splice +/- reporter (AID 1101); settings: luminescence, 24 h, higher = more signal, called active from +8 up or from −8 down;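 also: HEK293 cells carrying a splicing-competent luciferase reporter gene; test concentration not given here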
# [15] = target: Fibroblast growth factor 10 (Homo sapiens) (UniProt O15520); test: FGF10 binders on small-molecule microarrays, primary screen, biochemical, small-molecule microarray, 635 nm fluorescence (AID 1102); settings: FGF10 binding, fluorescence 635 nm, higher = more signal
# [16] = system: glycogen synthase kinase-3 (GSK3A per assay name; protocol says GSK3B); test: GSK3 binders on small-molecule microarrays, primary screen, biochemical, small-molecule microarray, 635 nm fluorescence, GSK3A (AID 1103); settings: small-molecule microarray binding, fluorescence 635 nm; higher = more signal; also: the record names both GSK3A and GSK3B
# [17] = target: Epidermal growth factor receptor (Homo sapiens) (UniProt P00533); test: EGFR binders on small-molecule microarrays, primary screen, biochemical, small-molecule microarray, 635 nm fluorescence (AID 1104); settings: EGFR binding, higher = more signal;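 also: score merges 667 nm emission intensity with spot signal to noise over triplicate slides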
# [18] = target: Follistatin-related protein 3 (Homo sapiens) (UniProt O95633); test: FSTL3 binders on small-molecule microarrays, primary screen, biochemical, small-molecule microarray, 635 nm fluorescence (AID 1105); settings: FSTL3 binding, higher = more signal;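 also: score merges emission near 667 nm and signal to noise per printed spot across three slides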
# [19] = target: Dickkopf-related protein 1 (Homo sapiens) (UniProt O94907); test: DKK1 binders on small-molecule microarrays, primary screen, biochemical, small-molecule microarray, 635 nm fluorescence scan (AID 1106); settings: DKK1 binding, higher = more signal;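 also: score merges emission near 667 nm with signal to noise over three replicate slides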
# [20] = system: Inhibin beta A chain (activin A); test: INHBA (activin A) binders on microarrays, primary screen, biochemical, small-molecule microarray, 635 nm fluorescence scan (AID 1107); settings: small-molecule microarray binding, higher = more signal;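 also: mouse activin A protein probed at 4.33 µg/mL on printed slides; score merges bound-protein fluorescence near 667 nm with spot signal-to-noise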
# Chain of Torsin-1A-interacting protein 2 (Homo sapiens) (Q8NFQ8 whole entry, looked up): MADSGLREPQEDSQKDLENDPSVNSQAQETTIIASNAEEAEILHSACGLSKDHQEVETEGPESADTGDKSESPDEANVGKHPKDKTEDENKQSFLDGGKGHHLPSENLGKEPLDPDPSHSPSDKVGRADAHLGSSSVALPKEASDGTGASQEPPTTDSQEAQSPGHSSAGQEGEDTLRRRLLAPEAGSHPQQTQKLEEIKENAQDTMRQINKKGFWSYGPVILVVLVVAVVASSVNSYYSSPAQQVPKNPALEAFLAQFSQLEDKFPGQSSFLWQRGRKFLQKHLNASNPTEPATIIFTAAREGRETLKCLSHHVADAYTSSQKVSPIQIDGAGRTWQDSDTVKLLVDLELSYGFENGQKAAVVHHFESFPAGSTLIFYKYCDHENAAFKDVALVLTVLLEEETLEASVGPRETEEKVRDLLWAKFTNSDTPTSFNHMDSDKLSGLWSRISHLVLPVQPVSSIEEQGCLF
# Chain of Epidermal growth factor receptor (Homo sapiens) (P00533 whole entry, looked up): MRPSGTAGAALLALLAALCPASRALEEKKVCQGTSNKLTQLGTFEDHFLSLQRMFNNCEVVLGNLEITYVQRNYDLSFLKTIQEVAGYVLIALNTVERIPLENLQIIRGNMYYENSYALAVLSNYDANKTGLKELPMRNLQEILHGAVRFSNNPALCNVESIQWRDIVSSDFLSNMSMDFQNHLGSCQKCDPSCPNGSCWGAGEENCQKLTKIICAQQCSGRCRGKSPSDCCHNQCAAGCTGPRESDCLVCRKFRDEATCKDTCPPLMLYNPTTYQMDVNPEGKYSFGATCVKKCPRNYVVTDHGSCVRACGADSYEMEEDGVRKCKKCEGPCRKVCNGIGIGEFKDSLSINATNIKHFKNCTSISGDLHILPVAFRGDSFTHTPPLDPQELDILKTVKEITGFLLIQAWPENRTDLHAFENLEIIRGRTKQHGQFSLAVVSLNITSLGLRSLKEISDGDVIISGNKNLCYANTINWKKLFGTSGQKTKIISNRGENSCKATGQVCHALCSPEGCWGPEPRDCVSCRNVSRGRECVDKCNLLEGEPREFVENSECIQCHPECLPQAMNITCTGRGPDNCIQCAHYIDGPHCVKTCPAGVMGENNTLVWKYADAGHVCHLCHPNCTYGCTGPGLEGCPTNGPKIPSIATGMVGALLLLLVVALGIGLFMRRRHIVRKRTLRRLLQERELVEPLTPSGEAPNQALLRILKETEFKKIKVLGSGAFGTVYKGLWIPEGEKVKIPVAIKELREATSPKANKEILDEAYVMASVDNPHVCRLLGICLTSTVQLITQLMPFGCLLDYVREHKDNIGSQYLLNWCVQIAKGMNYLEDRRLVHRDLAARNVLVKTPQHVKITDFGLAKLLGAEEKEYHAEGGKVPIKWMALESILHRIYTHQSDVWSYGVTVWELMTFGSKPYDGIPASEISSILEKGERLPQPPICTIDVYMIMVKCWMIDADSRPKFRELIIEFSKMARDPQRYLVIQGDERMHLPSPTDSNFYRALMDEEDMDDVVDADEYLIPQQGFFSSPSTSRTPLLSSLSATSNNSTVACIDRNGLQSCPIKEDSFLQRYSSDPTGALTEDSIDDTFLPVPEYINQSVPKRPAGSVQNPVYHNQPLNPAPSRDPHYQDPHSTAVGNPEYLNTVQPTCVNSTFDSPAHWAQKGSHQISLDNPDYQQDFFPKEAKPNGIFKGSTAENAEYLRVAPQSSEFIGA
# Chain of Fibroblast growth factor 10 (Homo sapiens) (O15520 whole entry, looked up): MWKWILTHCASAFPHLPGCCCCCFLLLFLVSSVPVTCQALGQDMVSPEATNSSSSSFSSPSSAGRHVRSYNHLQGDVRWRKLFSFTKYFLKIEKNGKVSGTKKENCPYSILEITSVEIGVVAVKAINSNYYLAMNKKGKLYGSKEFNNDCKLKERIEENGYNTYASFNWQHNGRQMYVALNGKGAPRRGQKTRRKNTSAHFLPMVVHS
# Chain of Follistatin-related protein 3 (Homo sapiens) (O95633 whole entry, looked up): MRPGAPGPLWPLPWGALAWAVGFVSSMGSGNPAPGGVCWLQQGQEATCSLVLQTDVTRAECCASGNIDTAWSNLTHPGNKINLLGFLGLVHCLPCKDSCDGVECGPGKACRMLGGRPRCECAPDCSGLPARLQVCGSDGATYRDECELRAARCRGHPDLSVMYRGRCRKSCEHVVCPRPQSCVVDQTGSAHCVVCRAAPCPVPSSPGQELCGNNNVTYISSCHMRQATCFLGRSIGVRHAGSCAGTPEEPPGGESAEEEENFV
# Chain of Dickkopf-related protein 1 (Homo sapiens) (O94907 whole entry, looked up): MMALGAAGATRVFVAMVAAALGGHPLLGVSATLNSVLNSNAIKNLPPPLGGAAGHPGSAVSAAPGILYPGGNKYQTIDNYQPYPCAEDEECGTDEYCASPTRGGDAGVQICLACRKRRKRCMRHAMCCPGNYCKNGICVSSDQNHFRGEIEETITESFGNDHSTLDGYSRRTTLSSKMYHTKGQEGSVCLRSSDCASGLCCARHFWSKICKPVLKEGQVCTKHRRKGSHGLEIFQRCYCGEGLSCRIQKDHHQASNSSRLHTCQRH
# Chain of Neurogenic locus notch homolog protein 3 (Homo sapiens) (Q9UM47 whole entry, looked up): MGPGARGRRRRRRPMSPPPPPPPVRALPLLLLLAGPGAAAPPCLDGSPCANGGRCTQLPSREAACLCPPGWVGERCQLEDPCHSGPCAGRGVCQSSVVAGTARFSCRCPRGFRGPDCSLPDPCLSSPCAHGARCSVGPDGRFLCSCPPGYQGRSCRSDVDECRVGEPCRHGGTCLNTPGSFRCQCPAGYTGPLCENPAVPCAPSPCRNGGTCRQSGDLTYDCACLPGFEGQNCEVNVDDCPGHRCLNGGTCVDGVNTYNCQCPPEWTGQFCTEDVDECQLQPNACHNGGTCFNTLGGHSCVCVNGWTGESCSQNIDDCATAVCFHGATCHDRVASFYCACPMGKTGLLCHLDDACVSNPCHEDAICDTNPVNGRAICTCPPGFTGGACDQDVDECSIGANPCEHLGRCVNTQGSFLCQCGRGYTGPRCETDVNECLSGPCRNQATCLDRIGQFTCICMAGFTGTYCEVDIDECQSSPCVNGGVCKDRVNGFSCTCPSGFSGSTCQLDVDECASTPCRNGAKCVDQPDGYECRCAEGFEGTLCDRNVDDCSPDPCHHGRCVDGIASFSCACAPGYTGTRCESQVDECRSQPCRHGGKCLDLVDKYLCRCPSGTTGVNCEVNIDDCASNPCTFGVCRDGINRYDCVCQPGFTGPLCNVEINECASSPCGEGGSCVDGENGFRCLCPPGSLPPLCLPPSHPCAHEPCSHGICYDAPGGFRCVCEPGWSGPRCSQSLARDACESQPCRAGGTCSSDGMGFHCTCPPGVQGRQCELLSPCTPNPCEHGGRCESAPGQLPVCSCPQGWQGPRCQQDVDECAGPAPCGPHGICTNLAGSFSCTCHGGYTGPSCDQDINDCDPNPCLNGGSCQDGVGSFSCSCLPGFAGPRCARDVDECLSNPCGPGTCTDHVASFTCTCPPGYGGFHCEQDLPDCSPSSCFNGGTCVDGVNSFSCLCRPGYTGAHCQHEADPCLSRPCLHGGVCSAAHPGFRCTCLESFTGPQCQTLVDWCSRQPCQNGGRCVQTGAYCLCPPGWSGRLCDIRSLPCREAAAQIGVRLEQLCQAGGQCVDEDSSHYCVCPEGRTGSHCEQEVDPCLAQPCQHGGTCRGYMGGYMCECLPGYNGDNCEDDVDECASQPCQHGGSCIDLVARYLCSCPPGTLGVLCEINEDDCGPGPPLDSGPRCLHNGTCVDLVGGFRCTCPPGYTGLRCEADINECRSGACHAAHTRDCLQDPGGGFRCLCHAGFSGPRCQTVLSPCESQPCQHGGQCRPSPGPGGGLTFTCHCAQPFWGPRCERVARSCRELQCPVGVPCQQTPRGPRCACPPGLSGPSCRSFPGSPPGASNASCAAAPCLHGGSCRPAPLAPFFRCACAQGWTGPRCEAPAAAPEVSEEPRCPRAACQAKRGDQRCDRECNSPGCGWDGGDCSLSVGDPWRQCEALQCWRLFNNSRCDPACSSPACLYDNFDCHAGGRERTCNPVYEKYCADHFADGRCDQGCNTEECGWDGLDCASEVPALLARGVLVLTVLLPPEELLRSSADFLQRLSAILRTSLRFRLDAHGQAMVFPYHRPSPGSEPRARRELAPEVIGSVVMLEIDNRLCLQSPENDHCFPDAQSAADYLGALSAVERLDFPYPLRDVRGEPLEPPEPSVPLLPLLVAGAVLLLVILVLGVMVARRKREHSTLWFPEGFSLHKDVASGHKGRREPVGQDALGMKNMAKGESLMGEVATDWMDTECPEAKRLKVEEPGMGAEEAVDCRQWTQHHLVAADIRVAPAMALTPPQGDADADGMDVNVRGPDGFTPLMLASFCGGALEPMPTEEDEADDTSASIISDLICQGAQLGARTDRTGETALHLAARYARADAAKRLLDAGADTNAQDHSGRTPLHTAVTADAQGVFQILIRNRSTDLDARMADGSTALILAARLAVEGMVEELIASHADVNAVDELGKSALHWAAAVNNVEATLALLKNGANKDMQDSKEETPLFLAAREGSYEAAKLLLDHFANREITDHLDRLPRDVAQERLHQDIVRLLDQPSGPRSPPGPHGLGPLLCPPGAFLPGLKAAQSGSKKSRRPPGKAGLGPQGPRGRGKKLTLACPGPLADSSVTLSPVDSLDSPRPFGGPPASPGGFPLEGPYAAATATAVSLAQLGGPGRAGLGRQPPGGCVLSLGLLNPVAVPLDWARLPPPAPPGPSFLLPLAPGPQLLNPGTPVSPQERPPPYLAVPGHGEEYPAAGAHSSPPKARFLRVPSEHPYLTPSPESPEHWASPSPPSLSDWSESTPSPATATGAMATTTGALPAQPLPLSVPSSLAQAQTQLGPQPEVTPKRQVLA
SMILES,composite z-score [1],z-score [2],z-score [3],z-score [4],composite z-score [5],z-score [6],composite z-score [7],composite z-score [8],composite z-score [9],composite z-score [10],composite z-score [11],composite z-score [12],composite z-score [13],z-score [14],composite z-score [15],composite z-score [16],composite z-score [17],composite z-score [18],composite z-score [19],composite z-score [20]
COc1cc(OC)c(C(O)C2C=CC3C(=O)N(c4ccccc4)C(=O)C3N2Nc2ccccc2F)cc1Br (stereo not given),1.58,0.0228 (inactive),1.77 (inactive),0.511 (inactive),3.44,-1.36 (inactive),0.0235,0.662,1.03,-0.0531,0.76,0.805,0.95,0.484 (inactive),0.97,0.0826,0.256,1.45,-0.351,0.625
C=CCC(OC(C)=O)[C@@H]1[C@@H](N(Cc2cc3ccccc3o2)C(=O)c2cccc3ccccc23)c2cc(OCCCO)ccc2N1C(=O)c1ccc2ccccc2c1 (stereo not given in full),-0.305,0.0315 (inactive),-0.943 (inactive),-0.0147 (inactive),0.583,-0.234 (inactive),0.0826,0.413,0.222,-0.139,-0.459,0.245,0.246,-1.18 (inactive),0.0473,-0.553,-0.0798,0.182,0.0022,0.867
C=CCOC(=O)[C@H]1[C@@H]2C(=O)O[C@@H](c3ccccc3)[C@@H](c3ccccc3)N2[C@@H](c2ccc(OCCOC(=O)[C@H]3C[C@H]4C(=O)NCC(=O)N4[C@H]3c3ccc(O)cc3)cc2)[C@]12C(=O)Nc1ccc(I)cc12,1.3,0.203 (inactive),0.629 (inactive),4.17 (inactive),0.871,0.47 (inactive),-0.148,0.895,0.672,-0.0531,1.41,-0.144,-0.335,0.0882 (inactive),0.669,0.821,0.63,0.915,1.12,0.236
Cc1ccc(S[C@]2(C(=O)NCCCN(C)C)CC(=O)N(Cc3ccccc3Cl)[C@@H]2c2ccc(CO)cc2I)cc1,-0.338,0.641 (inactive),-2.52 (inactive),1.43 (inactive),0.605,0.562 (inactive),0.258,-0.845,-1.22,-0.209,-0.393,0.844,0.864,-1.53 (inactive),-1.29,-1.19,-1.3,-0.551,-1.39,1.4
O=c1cccc(-c2ccccc2C(F)(F)F)o1,-0.205,-0.35 (inactive),-0.392 (inactive),0.591 (inactive),1.08,-0.582 (inactive),0.659,-0.798,-0.85,0.323,-0.722,1.15,0.567,0.756 (inactive),-0.382,-0.363,-0.955,-0.722,-0.469,1.11

# From PubChem BioAssay
